Drawing on PubChem BioAssay (NCI), this text covers growth inhibition for 40 compounds.

Compounds without any hit were thinned out: in the full panel of roughly 79,000, 15% have a hit. The source made the active and inactive calls. Rule as the data show it: active = growth inhibition above about 70%; inactive = the rest.

The assay in a line: NCI Yeast Anticancer Drug Screen. Data for the bub3 strain (AID 167). The settings on record: S. cerevisiae bub3 mutant strain, at 50.0 µM, stronger effect = higher value. The method in brief: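 Whole-cell yeast assay. The mutant strain was incubated with compounds, and growth inhibition was determined by comparison with vehicle-treated cells.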
As to `CCOC(=O)CNC(=O)C1C2c3ccccc3C(c3ccccc32)C1C(=O)O` (stereo not given), the growth inhibition was 94% (active). For `O=[N+]([O-])c1ccc(NP(=S)(Nc2ccc([N+](=O)[O-])cc2)c2ccccc2)cc1` the value was 95% (active). For `O=P(c1ccccc1)(c1ccccc1)c1ccccc1.[Cl][Sn]([c]1ccccc1)([c]1ccccc1)[c]1ccccc1` the value was 99.3% (active); for `CC(C)(C)OOC(=O)/C=C\C(=O)OOC(C)(C)C`, 9.7% (inactive); for `Cc1cc2c(cc1O)C(C)(C)CCC2(C)C`, 96.8% (active). The figure for `N#CC(C#N)=Cc1ccc(Cl)o1` is 45% (inactive); for `COc1c(Br)cc(/C=C/[N+](=O)[O-])cc1Br` it is 88.2% (active).

In the case of `[O]=[Sb]([OH])([OH])[c]1ccc(NC2OC(CO)C(O)C(O)C2O)cc1` (stereo not given), the growth inhibition was 91.8% (active).

Consider `NC(=S)C1=C(N)Oc2c(c(=O)oc3ccccc23)C1c1ccc(Br)cc1` (stereo not given), for which the growth inhibition is 62.6% (inactive). The figure for `COS(=O)(=O)c1ccccc1` is -4.55% (inactive); for `O=[N+]([O-])c1cc[n+]([O-])c2ccccc12` it is 49.5% (inactive). For `O=C(c1ccccc1)c1c(CC(O)c2cccnc2)n(C(=O)c2ccccc2)c2ccccc12` (stereo not given) the value was 87.9% (active). For `Nc1nc2ncnc(N)c2nc1-c1ccc(N(CCCl)CCCl)cc1` the value was 13.7% (inactive); for `O=C1c2ccccc2CCC1Br` (stereo not given), 98.7% (active). As to `CC1CCCC[N-]1.CC1CCCC[N-]1.N#C[S-].N#C[S-].[Cd]` (stereo not given), the growth inhibition was 67.7% (inactive).

For the compound `CCOP(=O)(OCC)/C(C#N)=C/c1ccc(Br)cc1`, the growth inhibition is 91.8% (active).

In the case of `CN(CCCl)Cc1ccc(OCc2ccccc2)c(OCc2ccccc2)c1`, the growth inhibition is 99.4% (active). Consider `O=C(O)c1cccc2cccc(C(=O)O)c12.[Hg]`, for which the growth inhibition was 99.2% (active). For `S=c1[nH]c2ccccc2s1.[Pb]` the value was 94% (active); for `COc1ccc([As](O[As](c2ccc(OC)cc2)c2ccc(OC)cc2)c2ccc(OC)cc2)cc1`, 99.4% (active). For `CC1=C/C(=C2/N=C(N(C)C)SS2)C(C)=N1` the value was 43.9% (inactive).

On to `CN1C2CCC1c1c([nH]c3ccccc13)C2` (stereo not given), for which the growth inhibition is 6.25% (inactive).

Regarding `C[CH2][Sn]([Br])([CH2]C)[c]1ccccc1CN(C)C`, the growth inhibition is 86.8% (active). In the case of `O=C(CCl)Nc1ccc(Cl)cc1`, the growth inhibition is 51.9% (inactive). The figure for `ClC1CCCCC1[Se](Cl)(Cl)C1CCCCC1Cl` (stereo not given) is 95.6% (active); for `Cc1cc(C(C)(C)c2ccc(O)c(C)c2)ccc1O` it is 99.2% (active); for `O=[N+]([O-])O.[In]` it is -1.85% (inactive). The figure for `[pH]1p2[pH]p3p1p3[pH]2.c1cc[c]([Ge]([c]2ccccc2)[c]2ccccc2)cc1.c1cc[c]([Ge]([c]2ccccc2)[c]2ccccc2)cc1.c1cc[c]([Ge]([c]2ccccc2)[c]2ccccc2)cc1` is -1% (inactive); for `C1=CC2CCC[N-]C2N1.C1=CC2CCC[N-]C2N1.[I][Pt+2][I]` (stereo not given) it is 99% (active); for `O=[N+]([O-])/C=C/c1cccc(F)c1` it is 99.5% (active). The figure for `O=[N+]([O-])c1ccc(CS(=O)(=O)C(Cl)(Cl)Cl)o1` is 90.3% (active).

Turning to `CC(=O)[O][Hg][c]1ccc(N)[c]([Hg][O]C(C)=O)c1`, the growth inhibition is 99.2% (active).

Take `CNP(=O)(Oc1cc(Cl)c(Cl)cc1Cl)N1CCN(c2ccccc2)CC1` (stereo not given): the growth inhibition is 97.5% (active). `Cc1ccc2c(c1)N(CCN(CCCl)CCCl)c1c(ccc3ccccc13)S2`: the growth inhibition is 34.7% (inactive). For `CC1(C(=O)O)CCCC2(C)c3cc(O)ccc3CCC12` (stereo not given) the value was 41.9% (inactive); for `C#CC(O)(CC)CC`, 38.8% (inactive); for `CC1CC[N-]C(C)C1.CN(C)C=O.[Cl][Pt][Cl]` (stereo not given), 89.4% (active). With `CN1CCN(c2ccc3nc(-c4ccc5nc(-c6ccc(N(C)CCCl)cc6)[nH]c5c4)[nH]c3c2)CC1`, the growth inhibition was 98.8% (active). For `CC(=O)NNc1ccccc1` the value was 87% (active); for `CC(C)[S-].CC(C)[S-].[Pt+2].c1ccc([PH+](c2ccccc2)c2ccccc2)cc1.c1ccc([PH+](c2ccccc2)c2ccccc2)cc1`, 67.3% (inactive).
